Structures are written as SMILES. Hit rate of the full screen: of about 1,300 compounds, about 980 (75%) were called active. Roughly 4% stayed inconclusive and do not appear here. This is one part of the list.

One may read the inhibition as the drop in the measured response relative to a control, in per cent.

For this assay, the target named is Sulfhydryl oxidase 1 (Homo sapiens) (UniProt O00391). The assay can be described thus: inhibition of human sulfhydryl oxidase QSOX1 – biochemical, HyperBlu H2O2 luminescence, HTS, primary screen (AID 1347420). Note: values above 100% were filed as inconclusive. Particulars: recombinant QSOX1, HyperBlu H2O2 luminescence, at 12.5 µM, stronger effect = higher value; active = any value above zero unless noted.
Sulfhydryl oxidase 1 (Homo sapiens), sequence (O00391 whole entry, looked up): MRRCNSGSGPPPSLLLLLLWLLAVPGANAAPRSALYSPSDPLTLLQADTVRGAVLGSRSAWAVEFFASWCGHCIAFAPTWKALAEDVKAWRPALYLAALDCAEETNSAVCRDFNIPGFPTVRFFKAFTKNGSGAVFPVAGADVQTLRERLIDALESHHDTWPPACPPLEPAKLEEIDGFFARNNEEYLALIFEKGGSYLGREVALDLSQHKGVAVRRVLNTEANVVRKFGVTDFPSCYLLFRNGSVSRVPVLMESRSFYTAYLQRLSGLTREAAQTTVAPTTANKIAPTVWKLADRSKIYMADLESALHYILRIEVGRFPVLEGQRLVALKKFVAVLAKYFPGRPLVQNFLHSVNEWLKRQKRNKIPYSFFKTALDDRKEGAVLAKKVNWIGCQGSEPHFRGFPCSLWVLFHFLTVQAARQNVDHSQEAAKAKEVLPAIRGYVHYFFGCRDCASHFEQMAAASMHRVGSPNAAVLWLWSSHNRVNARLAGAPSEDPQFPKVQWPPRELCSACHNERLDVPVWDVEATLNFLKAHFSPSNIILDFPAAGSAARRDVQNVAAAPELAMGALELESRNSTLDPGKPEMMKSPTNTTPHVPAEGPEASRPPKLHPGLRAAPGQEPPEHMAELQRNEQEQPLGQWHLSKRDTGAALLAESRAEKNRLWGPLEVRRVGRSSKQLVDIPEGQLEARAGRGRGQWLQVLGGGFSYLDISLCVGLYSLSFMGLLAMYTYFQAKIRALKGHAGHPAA
`CNCCc1c[nH]c2ccc(O)cc12`: the inhibition was 55.9% [setting not given] (active).

On to `C[C@]12CCC3C(CC[C@H]4C[C@H](O)CC[C@]34C)C1CC[C@@H]2C(=O)CO` (stereo partly drawn), for which the inhibition was 5.6% (active).

For `Cc1cccc(C)c1NC1=NCCCS1`, the inhibition is 12.9% [setting not given] (active).

Consider `NC(Cc1cc(O)c(O)cc1O)C(=O)O` (stereo not drawn), for which the inhibition was 30.1% (active).

In the case of `CC12CCC3C(CCC4=C(O)C(=O)CCC43C)C1CCC2=O` (stereo not drawn), the inhibition is 1.5% [setting not given] (active).

In the case of `NC(=O)c1cc(N2CC2)c([N+](=O)[O-])cc1[N+](=O)[O-]`, the inhibition is 15.2% (active).

As to `CN(N=O)c1cc(O)ccc1O`, the inhibition was 56% (active).

In the case of `NCC(O)c1ccc(O)cc1` (stereo not drawn), the inhibition was 20.3% [setting not given] (active).

For the compound `COc1ccc(CNC(=O)/C=C/c2ccc3[nH]cc(CCN(C)C)c3c2)cc1`, the inhibition was 4.8% [setting not given] (active).

Turning to `CN1C(=O)CCS(=O)(=O)C1c1ccc(Cl)cc1` (stereo not drawn), the inhibition is 18.9% (active).

For the compound `c1ccc(C2CC2)c(OCC2=NCCN2)c1`, the inhibition was 21.8% (active).

As for `COc1cc(CC(C)N)c(OC)cc1I` (stereo not drawn), the inhibition was 7.8% [setting not given] (active).

Take `O=c1[nH]c2ccccc2n1CCCN1CCC(n2c(=O)[nH]c3cc(Cl)ccc32)CC1`: the inhibition was 4.5% [setting not given] (active).

In the case of `O=C1/C(=C/c2ccccc2)C[C@@]2(O)[C@H]3Cc4ccc(O)c5c4[C@@]2(CCN3CC2CC2)[C@H]1O5`, the inhibition is 32.8% [setting not given] (active).

With `CCCN1CCO[C@@H]2c3cc(O)ccc3OC[C@H]21`, the inhibition is 27.5% (active).

Take `CC(CCc1ccccc1)NC(C)C(O)c1ccc(O)cc1` (stereo not drawn): the inhibition was 28.5% (active).

As to `CC(=O)OCC1=C(C(=O)O)N2C(=O)[C@@H](NC(=O)CCC[C@@H](N)C(=O)O)[C@H]2SC1`, the inhibition is -10.7% (inactive).

Turning to `CC1(C(=O)O)C2CCC(O2)C1(C)C(=O)O` (stereo not drawn), the inhibition is -0.6% (inactive).

Consider `Cc1cc([C@@H]2CCCN2C)on1`, for which the inhibition was 9.3% (active).

With `CC(N)Cc1c[nH]c2ccc(O)cc12` (stereo not drawn), the inhibition was 79% [setting not given] (active).

As to `CCCN(CCC)[C@H]1CCc2c(F)ccc(O)c2C1`, the inhibition was 17.9% (active).

Regarding `Ic1ccccc1CNC1C2CCN(CC2)C1C(c1ccccc1)c1ccccc1` (stereo not drawn), the inhibition was 11% (active).

`COc1ccc2[nH]c3c(c2c1)CCNC3`: the inhibition is 40.5% (active).

For `CC12NC(Cc3ccccc31)c1ccccc12` (stereo not drawn), the inhibition is 3.8% [setting not given] (active).

As for `CCCN1CCC[C@@H]2Cc3nc(N)ncc3C[C@H]21`, the inhibition is 14.3% (active).

Consider `C[C@]12N[C@H](Cc3ccccc31)c1ccccc12`, for which the inhibition was -13.1% [setting not given] (inactive).

With `NNC(N)=O`, the inhibition was 13% (active).

On to `COc1ccc2c(c1)C13CCCCC1C(C2)N(C)CC3` (stereo not drawn), for which the inhibition is 11.3% [setting not given] (active).

As for `Cc1[nH]c2ccc(O)cc2c1CCN`, the inhibition is 79.3% [setting not given] (active).

Turning to `N=C(N)c1ccc(CS(=O)(=O)F)cc1`, the inhibition was 7.2% (active).

Turning to `CCCCC/C=C\C/C=C\C/C=C\C/C=C\CCCC(=O)NCC(=O)O`, the inhibition is 3.4% (active).

With `CC(C)(C)NCC(O)c1ccccc1Cl` (stereo not drawn), the inhibition is 6.8% (active).

`O=C(O)CCCc1ccc(N(CCCl)CCCl)cc1`: the inhibition was 18% [setting not given] (active).

Consider `CC(NC(C)(C)C)C(=O)c1cccc(Cl)c1` (stereo not drawn), for which the inhibition was 0.2% [setting not given] (active).

Regarding `C=CCN1C[C@@H](C)N([C@H](c2ccc(C(=O)N(CC)CC)cc2)c2cccc(OC)c2)C[C@@H]1C`, the inhibition was 7.5% (active).

Take `CC[C@@H](C(N)=O)N1CCCC1=O`: the inhibition is 12.2% [setting not given] (active).

For the compound `C=CCN1CCC23c4c5ccc(O)c4O[C@H]2C(=O)CC[C@@]3(O)C1C5` (stereo partly drawn), the inhibition was 19.6% [setting not given] (active).

With `CP(=O)(O)C1=CCNCC1`, the inhibition was -0.7% (inactive).

`NCCc1c[nH]c2ccc(O)cc12`: the inhibition is 80.8% (active).

As to `C=CCN1CC[C@]23c4c5ccc(O)c4O[C@H]2/C(=N/NC(=O)c2ccccc2)CC[C@@]3(O)[C@H]1C5`, the inhibition is 24.9% [setting not given] (active).

For `CC(Cc1ccc(OCC(=O)O)cc1)NCC(O)c1cccc(Cl)c1` (stereo not drawn), the inhibition is 10.8% (active).

In the case of `CC(C)Oc1cccnc1N(C)C1CCN(Cc2ccccc2)CC1`, the inhibition was 7% (active).

With `NC(N)=NOCCC(N)C(=O)O` (stereo not drawn), the inhibition was 8.2% (active).

With `COc1ccccc1N1CCNCC1`, the inhibition is -0.1% [setting not given] (inactive).

`CCCCCCC(C)(C)c1ccc([C@@H]2C[C@H](O)CC[C@H]2CCCO)c(O)c1`: the inhibition is 3.2% [setting not given] (active).

`COc1cc(C(O)CN)ccc1O` (stereo not drawn): the inhibition was 20.7% (active).

Regarding `NCCc1ccc(S(=O)(=O)F)cc1`, the inhibition is 22.8% (active).

Consider `c1ccc(CCCN2CCN(CCOC(c3ccccc3)c3ccccc3)CC2)cc1`, for which the inhibition is -3% (inactive).

On to `O=c1[nH]oc2c1CCNC2`, for which the inhibition was 8.4% (active).

Take `C=CCN1CC[C@]23CCCCC2[C@H]1Cc1ccc(O)cc13` (stereo partly drawn): the inhibition is 6% [setting not given] (active).

Consider `CN1CCC(c2c[nH]c3ccc(O)cc23)CC1`, for which the inhibition is 84% (active).

Consider `CCCN1CCC[C@H](c2cccc(O)c2)C1`, for which the inhibition is 10.7% (active).

As to `CN1CC[C@@]2(C)c3cc(OC(=O)Nc4ccccc4)ccc3N(C)[C@@H]12`, the inhibition is 41.8% (active).

On to `CC(C)NP(=O)(NC(C)C)OP(=O)(NC(C)C)NC(C)C`, for which the inhibition is -1.6% (inactive).

As to `Clc1cnc(Oc2ccc(Oc3ncc(Cl)cc3Cl)cc2)c(Cl)c1`, the inhibition was 10.6% [setting not given] (active).

Take `OCc1cnc[nH]1`: the inhibition is 3.5% (active).

As to `O=[N+]([O-])c1cc(O)c(O)c([N+](=O)[O-])c1`, the inhibition was 84.7% (active).

Regarding `O=S1(=O)N(CCN2CC=C(c3c[nH]c4cc(F)ccc34)CC2)c2cccc3c2N1CCC3`, the inhibition was 25.1% (active).

Consider `O=C1NCN(c2ccccc2)C12CCN(CC1COc3ccccc3O1)CC2` (stereo not drawn), for which the inhibition was 5.7% (active).

On to `Cc1ncc(CNC(=O)N(CCCl)N=O)c(N)n1`, for which the inhibition was 13.2% (active).

In the case of `Oc1ccc2c3c1O[C@H]1c4[nH]c5ccccc5c4C[C@@]4(O)C(C2)N(CC2CC2)CCC314` (stereo partly drawn), the inhibition was 63.8% [setting not given] (active).

For the compound `S=C(NC1CCCCC1)N1CCC(c2cnc[nH]2)CC1`, the inhibition is 4.8% (active).

Take `CC[C@@H](CO)NC(=O)[C@@H]1C=C2c3cccc4[nH]cc(c34)C[C@H]2N(C)C1`: the inhibition was 24.7% [setting not given] (active).

Regarding `CCCN1CC[C@@H]2c3cc(O)ccc3CC[C@@H]21`, the inhibition was 18.3% (active).

As for `O=C(N[C@H]1CN2CCC1CC2)c1ccc(Cl)cc1`, the inhibition is 8.6% (active).

As for `c1ccc2cc(CC3=NCCN3)ccc2c1`, the inhibition is 11% [setting not given] (active).

In the case of `CC(=O)[C@H]1CCC2C3CC[C@H]4C[C@H](O)CC[C@]4(C)C3CC[C@@]21C` (stereo partly drawn), the inhibition is 4.6% [setting not given] (active).

With `CC(O)(CS(=O)(=O)c1ccc(F)cc1)C(=O)Nc1ccc(C#N)c(C(F)(F)F)c1` (stereo not drawn), the inhibition is 13.7% [setting not given] (active).

For the compound `CC(C)N(CCC(C(N)=O)(c1ccccc1)c1ccccn1)C(C)C` (stereo not drawn), the inhibition was 39.4% [setting not given] (active).

`OC1CCCCC1N1CCC(c2ccccc2)CC1` (stereo not drawn): the inhibition was 6.2% [setting not given] (active).

In the case of `CC(C)[C@H]1CN[C@H](C(=O)O)[C@H]1CC(=O)O`, the inhibition was 23.9% (active).

In the case of `CC(=O)NBr`, the inhibition was 9.5% (active).

`C[C@@H](N)Cc1cnc[nH]1`: the inhibition was 21.1% (active).

With `NCc1cc(=O)[nH]o1`, the inhibition was 10.1% (active).

As for `NC(CCP(=O)(O)O)C(=O)O` (stereo not drawn), the inhibition is 12.3% (active).

For the compound `CC(N)c1cccc(Cl)c1Cl` (stereo not drawn), the inhibition is -1% (inactive).

Regarding `CCCCCCCCCCCCCC(=O)O[C@@H]1[C@@H](C)[C@@]2(O)[C@@H](C=C(CO)C[C@@]3(O)C(=O)C(C)=C[C@@H]23)C2C(C)(C)[C@@]21OC(C)=O` (stereo partly drawn), the inhibition is -11.5% (inactive).

In the case of `C[C@H]1C2Cc3ccc(O)cc3C1(C)CCN2CC1CC1` (stereo partly drawn), the inhibition is 26.8% [setting not given] (active).

`CC(C)(O)[C@@H]1[C@H]2OC(=O)[C@@H]1[C@]1(O)C[C@H]3O[C@]34C(=O)O[C@H]2[C@]14C` (tested in a mixture with another compound): the inhibition was 14.8% (active).

As for `O=P1(N(CCCl)CCCl)NCCCO1` (stereo not drawn), the inhibition was -3.8% (inactive).

Take `CN1CCc2cc(O)cc3c2[C@H]1Cc1ccc(O)c(O)c1-3`: the inhibition is 94% (active).

For `Oc1ccc2c3c1O[C@H]1c4[nH]c5c(c4C[C@@]4(O)[C@@H](C2)N(CC2CC2)CC[C@]314)C[C@@]1(O)[C@H]2Cc3ccc(O)c4c3[C@@]1(CCN2CC1CC1)[C@H]5O4`, the inhibition is 25.2% (active).

Take `CC[C@@]1(O)C(=O)OCc2c1cc1n(c2=O)Cc2cc3ccccc3nc2-1`: the inhibition was 17.6% [setting not given] (active).

As to `COc1ccc2c(c1)c(CCN1CCOCC1)c(C)n2C(=O)c1cccc(Cl)c1Cl`, the inhibition was -15.7% (inactive).

For `COc1ccc2c(c1OC)C(=O)O[C@H]2[C@@H]1c2cc3c(cc2CCN1C)OCO3`, the inhibition was 12.6% (active).

For the compound `C[C@@H]1O[C@@H](O[C@H]2C[C@@H](O)[C@]3(CO)[C@@H]4C(CC[C@]3(O)C2)[C@@]2(O)CC[C@H](C3COC(=O)C3)[C@@]2(C)C[C@H]4O)[C@H](O)[C@H](O)[C@H]1O` (stereo partly drawn), the inhibition was 24.8% (active).

Consider `CC(N)Cc1c[nH]c2ccc(OCc3cccs3)cc12` (stereo not drawn), for which the inhibition was -4.1% [setting not given] (inactive).

Take `Nc1ccc(CCN2CCN(c3cccc(C(F)(F)F)c3)CC2)cc1`: the inhibition was 27.1% (active).

With `C[C@]12Cc3cn4c(nc3C=C1CCC1C2CC[C@@]2(C)[C@H]1CC[C@@]2(O)C#N)nc1ccccc14` (stereo partly drawn), the inhibition was -42.5% (inactive).

Regarding `O=C1C=CC(=O)C=C1`, the inhibition is 16.8% (active).

With `CC[C@@H](CO)NC(=O)[C@@H]1C=C2c3cccc4c3c(cn4C)C[C@H]2N(C)C1`, the inhibition is 9.7% [setting not given] (active).

On to `c1ccc2c(c1)OCC(C1=NCCN1)O2` (stereo not drawn), for which the inhibition was 3.2% (active).

With `Nc1ccncc1`, the inhibition was 22.3% [setting not given] (active).

The values are drawn from PubChem BioAssay AID1347420 (Sanford-Burnham Center for Chemical Genomics, 2020).
